High-throughput results: PubChem BioAssay, National Center for Advancing Translational Sciences (NCATS)
IMPase inh – IMPase inhibition in cells; CHO-M1 cells, IP1 accumulation, HTRF TR-FRET ratio; inhibition (IP1 accumulation), % at 46.1 µM; 120,000 tested, under 10 active; AID 901; active means well fitted curve in the direction sought with a large enough effect in the signal ratio, not every such curve was filed as active; inconclusive means small, poorly fitted or top-dose-only effect, or a change in a side signal; inactive means no such curve, though single readings can be large or run the other way; the % refers to the signal ratio;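 further: cells stimulated with carbachol in lithium chloride buffer; plate controls were DMSO basal wells for no effect and reference inhibitor wells for full effect; higher means more IMPase inhibition seen as more IP1 and lower FRET ratio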
Target sequence (P97697 whole entry, looked up): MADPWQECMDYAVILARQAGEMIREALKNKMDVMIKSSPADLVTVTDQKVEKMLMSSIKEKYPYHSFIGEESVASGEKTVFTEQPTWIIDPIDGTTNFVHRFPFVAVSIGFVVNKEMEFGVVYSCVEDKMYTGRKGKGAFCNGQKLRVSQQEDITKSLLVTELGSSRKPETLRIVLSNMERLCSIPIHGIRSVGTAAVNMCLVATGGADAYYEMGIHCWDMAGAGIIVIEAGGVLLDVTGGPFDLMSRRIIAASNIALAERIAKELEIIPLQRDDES
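CHO-M1, 2000 cells/well, cultured 16–30 h; cpd up to 46 uM; carbachol (50 uM solution, stimulation buffer w/ 50 mM LiCl, pH 7.4), 30 min 37C; IP-One TR-FRET, 10 min RT; Ex 320/Em 665, 620; Hill-fit AC50.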
HTT ATP protect – cytoprotection in Huntington HTT-Q103 PC12 cell model. PC12 HTT-Q103 induced, cytoprotection, ATP luminescence, 40 h. Potency, µM (series often up to 56.4 µM), without a hit: cytoprotection (ATP increase), actives largely listed as activators. 230,000 tested, 0.14% active; further: potency means the concentration at half of the fitted maximal effect; % of control where 0% means no effect; nearly all actives have a fitted effect of over 45% in size
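Compounds added alongside 100 nM tebufenozide, which induces toxic Q103 huntingtin exon 1-GFP in stable PC12 cells; surviving cells quantified by luminescent ATP measurement. Medium: phenol red-free DMEM, 5% equine and 5% calf serum.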
HTT aggregate – mutant huntingtin aggregation inhibition; PC12 HttQ103-GFP aggregates, Acumen cytometry, 40 h; Potency, µM (top dose mostly 46.1 µM), without a hit: top-dose activity change, negative = inhibition, usual class: inhibitors; 220,000 tested, 1.1% active; AID 1688; further: potency means the concentration at half of the fitted maximal effect; on the % scale 0 is the no-effect control and ±100 the full control effect; nearly all actives have a fitted effect of over 60% in size
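Huntingtin Q103 exon 1–GFP aggregates in induced PC12 cells (100 nM tebufenozide) were quantified by cytometry from lysates, with compounds dosed in titration.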
PNC assembly inh – blocks assembly of the perinucleolar compartment. AID 2417. 140,000 tested, 3.1% active. activity change (PNC), negative = inhibition, % at 10 µM. PC3M PTB-GFP, PNC prevalence imaging, 16 h; hits give low values;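 active means readout at or below -70, meaning at least 70% loss of cells showing the perinucleolar compartment, a nuclear body marking cancer cells; inconclusive means readout between -30 and a set limit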;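 further: plate controls were DMSO wells for no effect and camptothecin positive control wells for full effect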
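Read-out is percentage of cells bearing a perinucleolar compartment, from automated 20x imaging of fixed, Hoechst-stained PC3M PTB-GFP cells. Cells were seeded 4 h, then exposed 16 h to compound (23 nl of library stock) in duplicate plates.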
12-hLO inh – inhibitors of human 12-lipoxygenase (ALOX12) | purified 12-hLO, xylenol orange hydroperoxide absorbance | Potency, µM (doses to about 57.1 µM), inactives show at the highest dose activity change, negative = inhibition, actives largely listed as inhibitors | 150,000 tested, 0.12% active; further: potency means the concentration at half of the fitted maximal effect; on the % scale 0 is the no-effect control and ±100 the full control effect; nearly all actives have a fitted effect of over 55% in size
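Hydroperoxide output read as Fe(III)-xylenol orange absorbance, 573-to-405 nm ratio, after 30 min reaction with 40 uM arachidonic acid. Enzyme: 150 nM purified human 12hLO, 15 min compound preincubation; 25 mM Hepes pH 7.0, room temperature.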
NPSR antag – blocks cAMP signaling of the human neuropeptide S receptor; Q6W5P4; CHO-NPSR cells, cAMP TR-FRET, antagonist mode; Potency, µM (top dose mostly 38.3 µM), for inactives: at the top dose activity change, negative = inhibition, hits mostly inhibitors; 220,000 tested, 1% active; AID 1461; further: potency means the concentration at half of the fitted maximal effect; on the % scale 0 is the no-effect control and ±100 the full control effect; nearly all actives have a fitted effect of over 50% in size
* hit, by the source's call; [ ] = another dose, or the depositor's remark. A selection: hits, their analogues and other compounds. The true share with any hit is near 3.3%. Unless noted, the call rests on the fitted dose curve; in most records, active means well fitted curve in the direction sought with a large enough effect; inconclusive means small, poorly fitted or top-dose-only effect, or another doubt; inactive means no such curve, though single readings can be large; an effect the other way counts as inactive or inconclusive.

`CCOc1cccc(-c2nnc(SCC(=O)Nc3cc(OC)cc(OC)c3)n2N)c1` gave IMPase inh -4.5, HTT ATP protect 17.6%, HTT aggregate 1.4%, PNC assembly inh inconclusive, 12-hLO inh -2.7% and NPSR antag -21.9%[46.1 µM].
For O=C(Nc1ccc(OC(F)F)c(Cl)c1)Nc1ccc2c(c1)OCO2 the results were IMPase inh -0.8, HTT ATP protect -1.8%[10 µM], HTT aggregate 11.2µM*, PNC assembly inh -86.7*, 12-hLO inh -0.4% and NPSR antag -9.3%[46.1 µM].
Screening CCCS(=O)(=O)N1CCN(Cc2ccccc2OCC)CC1 returned IMPase inh 9.2, HTT ATP protect -0.9%, HTT aggregate -9.4%, PNC assembly inh -85.2*, 12-hLO inh -1.3% and NPSR antag 2.1%[46.1 µM].
`CCN1/C(=C\C=C(C(C)=O)C(C)=O)Sc2ccccc21` gave HTT ATP protect -57.7%, HTT aggregate -3.3% and NPSR antag -18.5%.
For COC(=O)c1c(NC(=O)CCCOc2ccccc2C)sc2c1CCC2 the results were IMPase inh -8.3.
CC(C)(C)c1ccc(-c2ncccc2O)cc1 was read as HTT ATP protect -10.2%[10 µM], HTT aggregate 10.3%[9.22 µM] and NPSR antag 18.7%.
Screening CCOC(=O)c1ccc(NC(=O)COC)cc1 returned IMPase inh 3.1, HTT ATP protect -2.6%[0.074 µM], HTT aggregate -2.2%, PNC assembly inh -88.7*, 12-hLO inh 1.0% and NPSR antag -1.1%[46.1 µM].
`CCOC(=O)c1sc(=NC(=O)c2ccc(Cl)s2)n(C)c1C` gave HTT ATP protect -10.3%[10 µM], HTT aggregate 16.1% and NPSR antag -51.9%.
For CCOC(=O)C1CCN(S(=O)(=O)c2ccc(-n3cnnn3)c(C)c2)CC1 the results were IMPase inh 2.7, HTT ATP protect -3.7%[10 µM], HTT aggregate -5.7%, PNC assembly inh -100.0*, 12-hLO inh 0.6% and NPSR antag -13.7%[46.1 µM].
`COCc1nc2c([nH]1)c(=O)n(C)c(=O)n2CC(C)C` gave IMPase inh -5.4, HTT ATP protect -21.6%, 12-hLO inh -2.9% and NPSR antag -11.0%[46.1 µM].
For Cc1ccc(-n2c(SCC(=O)NCCN3C(=O)CSC3=O)nnc2-c2ccccc2)cc1 the results were HTT ATP protect 1.7%[10 µM], HTT aggregate 9.0%, PNC assembly inh 31.3, 12-hLO inh -0.4% and NPSR antag -0.1%.
For CC(C)(C)c1ccc(S(=O)(=O)NCCc2ccncc2)cc1 the results were IMPase inh inconclusive, HTT ATP protect -18.4%, HTT aggregate 22.4µM*, PNC assembly inh inconclusive, 12-hLO inh -7.6% and NPSR antag -10.2%[46.1 µM].
Cc1ccc2c(c1)c(C)cc[n+]2Cc1ccccc1 was read as IMPase inh -2.6, HTT ATP protect 17.7%[10 µM], HTT aggregate -26.8%, PNC assembly inh -30.0, 12-hLO inh -1.2% and NPSR antag 6.7%[46.1 µM].
For CC[C@@](N)(C(=O)O)c1ccc(C(=O)O)cc1 the results were IMPase inh -3.7, HTT ATP protect 15.7% and 12-hLO inh -0.9%.
`CCOC(=O)c1sc(=NC(=O)c2cccs2)n(C)c1C` gave HTT aggregate 21.9% and NPSR antag 3.16µM*.
O=C(/C=C/c1ccco1)NC(=S)Nc1nc(-c2ccc(Cl)cc2)cs1 was read as IMPase inh -13.6, HTT ATP protect -22.2%[10 µM], HTT aggregate inconclusive, PNC assembly inh 20.8, 12-hLO inh -1.4% and NPSR antag 3.16µM*.
Screening O=C(N/N=C/c1cc(Cl)ccc1O)c1ccccc1Br returned HTT ATP protect -153.3%, HTT aggregate 2.51µM* and NPSR antag -24.1%.
For CCOC(=O)CNC(=O)Cn1cnc2c(nnn2-c2ccc(F)cc2)c1=O the results were IMPase inh 14.0, HTT ATP protect -0.4%, HTT aggregate 11.1%, PNC assembly inh 21.1, 12-hLO inh -6.3% and NPSR antag -7.0%[46.1 µM].
